Each structure is given as a SMILES string. Results filed as inconclusive are left out. Entries that show only a call come without a potency. The source made the active and inactive calls. Calls follow the shape of the full dose curve; tested in HEK293 reporter line.

The nature of one assay: qHTS for Inhibitors of the Functional Ribonucleoprotein Complex (vRNP) of Lassa (LASV) Arenavirus: LASV Primary Screen - GLuc reporter signal (AID 1347082). Also: nearly all actives have a fitted effect of over 60% in size. To be noted: LASV minigenome vRNP, Gaussia luciferase reporter; series mostly up to 57.5 µM.
Turning to `NC(Cc1ccc(N(CCCl)CCCl)cc1)C(=O)O` (stereo not given), the Potency result is “inactive”.

For `NC(C(=O)O)c1cc(=O)[nH]o1` (stereo not given), the Potency entry is “inactive”.

Take `CCCN1CCc2cccc3c2[C@H]1Cc1ccc(O)c(O)c1-3`: the Potency result is “inactive”.

With `CC(=O)c1c(O)c(C)c(O)c(Cc2c(O)c3c(c(C(=O)/C=C/c4ccccc4)c2O)OC(C)(C)C=C3)c1O`, the Potency result was “inactive”.

On to `CC(N)[C@H](O)c1ccc(O)c(O)c1` (stereo not given in full), for which the Potency entry is “inactive”.

As for `CCOC(=O)c1ncn2c1[C@@H]1CCCN1C(=O)c1cc(OC)ccc1-2`, the Potency entry is “inactive”.

In the case of `COc1ccc2c(c1)C13CCCCC1C(C2)N(C)CC3` (stereo not given), the Potency entry is “inactive”.

Turning to `NC(=O)CI`, the Potency entry was “inactive”.

For the compound `c1ccc2c(N3CCNCC3)cccc2c1`, the Potency entry is “inactive”.

Turning to `Cc1o[nH]c(=O)c1CC(N)C(=O)O` (stereo not given), the Potency result was “inactive”.

Regarding `C/C(O)=C(\C#N)C(=O)Nc1cc(Br)ccc1Br`, the Potency result is “inactive”.

For `NC(Cc1cc(O)c(O)cc1O)C(=O)O` (stereo not given), the Potency entry is “inactive”.

Take `NCC(O)c1cc(O)c(O)cc1F` (stereo not given): the Potency result is “inactive”.

For the compound `C[N+](C)(C)CC#CCN1CCCC1=O`, the Potency result is “inactive”.

Consider `CN(N=O)c1cc(O)ccc1O`, for which the Potency result was “inactive”.

For the compound `N#CCCN`, the Potency result was “inactive”.

For `Cc1c2ccncc2c(C)c2c1[nH]c1ccccc12`, the Potency entry was “inactive”.

`NC(=O)c1cc(N2CC2)c([N+](=O)[O-])cc1[N+](=O)[O-]`: the Potency entry was “inactive”.

On to `NC(N)=Nc1ccc2[nH]c3c(c2c1)C[C@@]1(O)[C@H]2Cc4ccc(O)c5c4[C@@]1(CCN2CC1CC1)[C@H]3O5`, for which the Potency entry was “inactive”.

Take `CCCN1CCc2cc(O)cc3c2[C@H]1Cc1ccc(O)c(O)c1-3`: the Potency result is “inactive”.

On to `NNC(=O)c1ccc(O)cc1`, for which the Potency result was “inactive”.

On to `CN1CCc2cc(O)cc3c2[C@H]1Cc1ccc(O)c(O)c1-3`, for which the Potency entry is “inactive”.

Regarding `CC(C)(C)c1o[nH]c(=O)c1CC(N)C(=O)O` (stereo not given), the Potency result was “inactive”.

In the case of `OC1CCCCC1N1CCC(c2ccccc2)CC1` (stereo not given), the Potency result was “inactive”.

Consider `C[N+]1(C)CCN(c2ccccc2)CC1`, for which the Potency entry was “inactive”.

Turning to `C[N+]1(C)C2CCC1CC(OC(=O)c1c[nH]c3ccccc13)C2` (stereo not given), the Potency entry was “inactive”.

Take `CN(N=O)c1ccc(O)c(O)c1`: the Potency entry is “inactive”.

Consider `COc1ccc(CNC(=O)/C=C/c2ccc3[nH]cc(CCN(C)C)c3c2)cc1`, for which the Potency entry was “inactive”.

As to `CC(C)NP(=O)(NC(C)C)OP(=O)(NC(C)C)NC(C)C`, the Potency result was “inactive”.

`NCCc1ccc(S(=O)(=O)F)cc1`: the Potency entry is “inactive”.

For `COc1ccc2[nH]c3c(c2c1)CCNC3`, the Potency entry was “inactive”.

On to `N[C@@H](Cn1oc(=O)[nH]c1=O)C(=O)O`, for which the Potency result is “inactive”.

On to `C=CCN1CCC23c4c5ccc(O)c4O[C@H]2C(=O)CC[C@@]3(O)C1C5` (stereo not given in full), for which the Potency entry was “inactive”.

In the case of `CCCn1c(=O)c2[nH]c(C3CCCC3)nc2n(CCCOC(=O)c2ccc(S(=O)(=O)F)cc2)c1=O`, the Potency result is “inactive”.

`O=[N+]([O-])/C=C/c1ccc2c(c1)OCO2`: the Potency result was “inactive”.

Another assay in a line: qHTS for Inhibitors of the Functional Ribonucleoprotein Complex (vRNP) of Lassa (LASV) Arenavirus: Viability assay - alamar blue signal for LASV Primary Screen (AID 1347083). Also: nearly all actives have a fitted effect of over 80% in size. Also: potency is read from the fitted curve at half-maximal effect. To be noted: cell viability, alamar blue fluorescence (LASV minigenome counter-screen); series mostly up to 57.5 µM.
On to `NC(Cc1ccc(N(CCCl)CCCl)cc1)C(=O)O` (stereo not given), for which the Potency result was “inactive”.

As to `NC(C(=O)O)c1cc(=O)[nH]o1` (stereo not given), the Potency entry is “inactive”.

For `CCCN1CCc2cccc3c2[C@H]1Cc1ccc(O)c(O)c1-3`, the Potency entry is “inactive”.

Take `O=C1C=CC(=O)C=C1`: the Potency result is “inactive”.

On to `CC(=O)c1c(O)c(C)c(O)c(Cc2c(O)c3c(c(C(=O)/C=C/c4ccccc4)c2O)OC(C)(C)C=C3)c1O`, for which the Potency entry is “inactive”.

Take `CC(N)[C@H](O)c1ccc(O)c(O)c1` (stereo not given in full): the Potency entry was “inactive”.

With `CCOC(=O)c1ncn2c1[C@@H]1CCCN1C(=O)c1cc(OC)ccc1-2`, the Potency result is “inactive”.

On to `COc1ccc2c(c1)C13CCCCC1C(C2)N(C)CC3` (stereo not given), for which the Potency entry is “inactive”.

Turning to `NC(=O)CI`, the Potency entry is “inactive”.

For the compound `c1ccc2c(N3CCNCC3)cccc2c1`, the Potency entry was “inactive”.

In the case of `Cc1o[nH]c(=O)c1CC(N)C(=O)O` (stereo not given), the Potency result was “inactive”.

For `C/C(O)=C(\C#N)C(=O)Nc1cc(Br)ccc1Br`, the Potency entry is “inactive”.

As to `NC(Cc1cc(O)c(O)cc1O)C(=O)O` (stereo not given), the Potency result is “inactive”.

With `NCC(O)c1cc(O)c(O)cc1F` (stereo not given), the Potency result is “inactive”.

With `C[N+](C)(C)CC#CCN1CCCC1=O`, the Potency result is “inactive”.

As for `CN(N=O)c1cc(O)ccc1O`, the Potency entry is “inactive”.

For the compound `N#CCCN`, the Potency result is “inactive”.

With `NC(=O)c1cc(N2CC2)c([N+](=O)[O-])cc1[N+](=O)[O-]`, the Potency entry is “inactive”.

For `NC(N)=Nc1ccc2[nH]c3c(c2c1)C[C@@]1(O)[C@H]2Cc4ccc(O)c5c4[C@@]1(CCN2CC1CC1)[C@H]3O5`, the Potency result was “inactive”.

As to `CCCN1CCc2cc(O)cc3c2[C@H]1Cc1ccc(O)c(O)c1-3`, the Potency result is “inactive”.

Take `NNC(=O)c1ccc(O)cc1`: the Potency entry was “inactive”.

For `CN1CCc2cc(O)cc3c2[C@H]1Cc1ccc(O)c(O)c1-3`, the Potency result was “inactive”.

With `CC(C)(C)c1o[nH]c(=O)c1CC(N)C(=O)O` (stereo not given), the Potency entry is “inactive”.

With `OC1CCCCC1N1CCC(c2ccccc2)CC1` (stereo not given), the Potency result is “inactive”.

Regarding `C[N+]1(C)CCN(c2ccccc2)CC1`, the Potency entry was “inactive”.

For the compound `C[N+]1(C)C2CCC1CC(OC(=O)c1c[nH]c3ccccc13)C2` (stereo not given), the Potency entry was “inactive”.

Consider `CN(N=O)c1ccc(O)c(O)c1`, for which the Potency entry was “inactive”.

In the case of `COc1ccc(CNC(=O)/C=C/c2ccc3[nH]cc(CCN(C)C)c3c2)cc1`, the Potency entry was “inactive”.

On to `CC(C)NP(=O)(NC(C)C)OP(=O)(NC(C)C)NC(C)C`, for which the Potency entry was “inactive”.

For the compound `NCCc1ccc(S(=O)(=O)F)cc1`, the Potency result was “inactive”.

On to `COc1ccc2[nH]c3c(c2c1)CCNC3`, for which the Potency result is “inactive”.

Turning to `N[C@@H](Cn1oc(=O)[nH]c1=O)C(=O)O`, the Potency result was “inactive”.

On to `C[C@@H]1O[C@@H](O[C@H]2C[C@@H](O)[C@]3(CO)[C@@H]4C(CC[C@]3(O)C2)[C@@]2(O)CC[C@H]([C@@H]3COC(=O)C3)[C@@]2(C)C[C@H]4O)[C@H](O)[C@H](O)[C@H]1O` (stereo not given in full), for which the Potency is 3.98 µM (active).

As for `C=CCN1CCC23c4c5ccc(O)c4O[C@H]2C(=O)CC[C@@]3(O)C1C5` (stereo not given in full), the Potency entry was “inactive”.

For the compound `CCCn1c(=O)c2[nH]c(C3CCCC3)nc2n(CCCOC(=O)c2ccc(S(=O)(=O)F)cc2)c1=O`, the Potency entry is “inactive”.

The values above are taken from PubChem BioAssay (NCATS).
